Results published in PubChem BioAssay (Tox21).
Results filed as inconclusive are left out. Active and inactive are the calls of the source. Unless noted, calls come from the whole dose curve; as a rule, active = well fitted curve in the direction sought with a large enough effect in the repeat runs; inconclusive = weak or mixed curves; inactive = no such curve, though single readings can be large; an effect the other way counts as inactive or inconclusive. Residues, ends and D or L forms follow the SMILES beside them.

Columns and labels:
[1] = qHTS assay to identify small molecule antagonists of the estrogen receptor alpha (ER-alpha) signaling pathway using the BG1 cell line in the presence of 0.1 nM 17-beta-estradiol - cell viability counter screen (AID 1259241); note: nearly all actives have a fitted effect of over 40% in size
How it was run: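 In this screen, hormone-deprived VM7Luc4E2 cells were seeded at 4,000 per well, dosed with compound and 0.1 nM estradiol final, and incubated 22 hr at 37C and 5% CO2; fluorogenic live-cell protease signal reported viability.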

[2] = qHTS assay to identify small molecule antagonists of the androgen receptor (AR) signaling pathway using the MDA cell line in the presence of 0.5 nM R1881 - cell viability counter screen (AID 1259242); note: nearly all actives have a fitted effect of over 45% in size
How it was run: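 Cytotoxicity toward MDA-kb2 cells is measured by CellTiter-Fluor live-cell protease fluorescence after 16 hr compound exposure at 37C in the presence of 0.5 nM R1881 stimulator.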

[3] = target: Estrogen receptor (Homo sapiens) (UniProt P03372); experiment: qHTS assay to identify small molecule antagonists of the estrogen receptor alpha (ER-alpha) signaling pathway using the BG1 cell line in the presence of 0.1 nM 17-beta-estradiol (AID 1259244); note: nearly all actives have a fitted effect of over 50% in size
How it was run: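 After 5 days in hormone-depleted medium (charcoal-stripped serum, no phenol red), VM7Luc4E2 cells were seeded, incubated 24 h, then co-treated with compound and 0.1 nM (final) estradiol for 22 h before luminescence detection.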

[4] = qHTS assay to identify small molecule phospholipidosis (PLD) inducers (AID 1259344; active = well fitted curve in the direction sought with a large enough effect; an effect the other way counts as inactive or inconclusive)
How it was run: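 HepG2 cells, 900/well, treated with compound plus LipidTOX Red for 24 h at 37 C; amiodarone positive and DMSO negative controls. Fixed with paraformaldehyde/Hoechst, then high-content imaging scored LipidTOX pit count and integrated intensity per well and per cell.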

[5] = qHTS assay to identify small molecule HDAC inhibitors (AID 1259364); note: top concentration of the series differs between compounds; nearly all actives have a fitted effect of over 45% in size
How it was run: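 Homogeneous cell-based luminescent assay of endogenous class I/II HDAC activity; HCT-116 cells, 2 h compound exposure, 30 min HDAC-Glo development at RT.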

[6] = qHTS assay to identify small molecule HDAC inhibitors - cell viability counter screen (AID 1259365); note: series mostly up to about 92 µM; nearly all actives have a fitted effect of over 50% in size
How it was run: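 Measured quantity is CellTiter-Glo luminescence from wild-type HCT-116 cells after compound incubation of 2hr at 37C, 5% CO2; reagent developed 30min at room temperature.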

[7] = qHTS assay to identify small molecule agonists of the sonic hedgehog signaling (Shh) pathway - cell viability counter screen (AID 1259366); note: nearly all actives have a fitted effect of over 50% in size
How it was run: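 In quantitative high-throughput format, 3T3 Gli1-Luc cells were exposed to compounds for 24hr and multiplexed for viability using CellTiter-Fluor, incubated 1hr at 37C before the fluorescence read.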

[8] = qHTS assay to identify small molecule antagonists of the sonic hedgehog signaling (Shh) pathway - cell viability counter screen (AID 1259367); note: nearly all actives have a fitted effect of over 55% in size
How it was run: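 NIH/3T3-derived Gli1-Luc reporter cells, 2,000/well, plated 4 hr before compound addition, then stimulated with conditioned medium for 24 hr at 37C. Viability measured in the same wells by CellTiter-Fluor fluorescence, reagent added at 23 hr for 1 hr.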

[9] = qHTS assay to identify small molecule agonists of the sonic hedgehog signaling (Shh) pathway (AID 1259368; calls by dose curve;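 note: NIH/3T3-derived 3T3Gli1-Luc cells carrying a stable Gli1-driven firefly luciferase reporter; series mostly up to about 92 µM; nearly all actives have a fitted effect of over 15% in size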)
How it was run: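 Steps: seed 3T3 Gli1-Luc cells, incubate 4 hr at 37 C, pin-transfer compounds in DMSO alongside a positive control, incubate 24 hr, add luciferase detection reagent, wait 30 min at room temperature, read luminescence.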

[10] = qHTS assay to identify small molecule antagonists of the sonic hedgehog signaling (Shh) pathway (AID 1259369; calls by dose curve; note: nearly all actives have a fitted effect of over 45% in size)
How it was run: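 Inhibition of Shh signalling is measured as reduced Gli1-response-element firefly luciferase output in an NIH/3T3-derived stable reporter clone stimulated with conditioned medium for 24hr.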

[11] = target: Estrogen receptor beta (Homo sapiens) (UniProt Q92731); experiment: qHTS assay to identify small molecule agonists of the estrogen receptor beta (ER-beta) signaling pathway (AID 1259377; active = well fitted activation curve with a large enough effect in the signal ratio in the repeat runs, not every such curve was filed as active; the % refers to the signal ratio)
How it was run: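 Reporter cells (HEK293T, ER-beta-UAS-bla) receive compounds or DMSO after a 6 hr pre-incubation. They then incubate 16 hr at 37C/5% CO2, and fluorescence from LiveBLAzer B/G substrate is measured after 2 hours at room temperature.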

[12] = target: Estrogen receptor beta (Homo sapiens) (UniProt Q92731); experiment: qHTS assay to identify small molecule antagonists of the estrogen receptor beta (ER-beta) signaling pathway (AID 1259378; active = well fitted inhibition curve with a large enough effect in the signal ratio in the repeat runs, not every such curve was filed as active; the % refers to the signal ratio)
How it was run: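 ER-beta-UAS-bla HEK293T cells in 2% charcoal-stripped FBS medium treated with compound plus 1nM final 17-beta-estradiol for 16 hr at 37C. Beta-lactamase reporter read by FRET substrate fluorescence after 2 hours at room temperature.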

[13] = qHTS assay to identify small molecule agonists of the androgen receptor (AR) signaling pathway in the presence of an antagonist - cell viability counter screen (AID 1259379);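 note: MDA-kb2 human breast cancer cells carrying an MMTV luciferase reporter; series mostly up to about 92 µM; nearly all actives have a fitted effect of over 25% in size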
How it was run: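 Fluorescence from CellTiter-Fluor, added after 15 hr and read 1 hr later, gave cell viability. Cells were MDA-kb2 exposed to compounds (15 concentrations) in the presence of 3.0uM nilutamide at 37C, 0% CO2.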

[14] = qHTS assay to identify small molecule agonists of the estrogen receptor beta (ER-beta) signaling pathway - cell viability counter screen (AID 1259380); note: nearly all actives have a fitted effect of over 30% in size
How it was run: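 Same-well viability counter screen. Cells: ER-beta-UAS-bla HEK293T, plated 6 hr before compound, in 2% charcoal-stripped FBS. Compound exposure 16 hr, 37C; viability by CellTiter-Glo luminescence after 30 min at room temperature.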

[15] = qHTS assay to identify small molecule antagonists of the estrogen receptor beta (ER-beta) signaling pathway - cell viability counter screen (AID 1259382); note: series mostly up to about 92 µM; nearly all actives have a fitted effect of over 55% in size
How it was run: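 Following a 6 hr plating period, HEK293T cells carrying a UAS-driven beta-lactamase reporter under ER-beta control received compounds and 1nM E2 (final). After 16 hr at 37C and 2 hr substrate loading, CellTiter-Glo luminescence indicated viability.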

[16] = target: Estrogen receptor (Homo sapiens) (UniProt P03372); experiment: qHTS assay to identify small molecule agonists of the estrogen receptor alpha (ER-alpha) signaling pathway in the presence of an antagonist (AID 1259383; calls by dose curve; note: top concentration of the series differs between compounds; nearly all actives have a fitted effect of over 15% in size)
How it was run: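 Cells are hormone-deprived for 5 days (charcoal-stripped FBS, no phenol red), plated for 24hr, spiked with 10.0nM ICI-182,780, then dosed at 15 concentrations. After 22hr at 37C, ONE-Glo luminescence reports ERE-luciferase activity.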

[17] = qHTS assay to identify small molecule agonists or antagonists of the thyroid stimulating hormone receptor (TSHR) signaling pathway - wild type cell line counter screen (AID 1259384; calls by dose curve)
How it was run: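 Wild-type Hek293 cells, 800/well, 18 h at 37C, then compound with Ro20-1724 for 30 min RT. cAMP by HTRF (cAMP-d2/anti-cAMP cryptate), 1 h RT, fluorescence read. 15 concentrations, triplicates.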

[18] = target: Thyrotropin receptor (Homo sapiens) (UniProt P16473); experiment: qHTS assay to identify small molecule antagonists of the thyroid stimulating hormone receptor (TSHR) signaling pathway (AID 1259385; calls by dose curve; note: nearly all actives have a fitted effect of over 20% in size)
How it was run: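 TSHR-HEK293 cells (800/well) plated 18 h, then compounds with Ro20-1724 and TSH at 1.5 ng/mL final, 30 min at room temperature. cAMP quantified by HTRF (cAMP-d2/anti-cAMP-cryptate, 1 h); 15 concentrations in triplicate.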

Measured: Potency

Sequence of Estrogen receptor beta (Homo sapiens) (Q92731 whole entry, looked up): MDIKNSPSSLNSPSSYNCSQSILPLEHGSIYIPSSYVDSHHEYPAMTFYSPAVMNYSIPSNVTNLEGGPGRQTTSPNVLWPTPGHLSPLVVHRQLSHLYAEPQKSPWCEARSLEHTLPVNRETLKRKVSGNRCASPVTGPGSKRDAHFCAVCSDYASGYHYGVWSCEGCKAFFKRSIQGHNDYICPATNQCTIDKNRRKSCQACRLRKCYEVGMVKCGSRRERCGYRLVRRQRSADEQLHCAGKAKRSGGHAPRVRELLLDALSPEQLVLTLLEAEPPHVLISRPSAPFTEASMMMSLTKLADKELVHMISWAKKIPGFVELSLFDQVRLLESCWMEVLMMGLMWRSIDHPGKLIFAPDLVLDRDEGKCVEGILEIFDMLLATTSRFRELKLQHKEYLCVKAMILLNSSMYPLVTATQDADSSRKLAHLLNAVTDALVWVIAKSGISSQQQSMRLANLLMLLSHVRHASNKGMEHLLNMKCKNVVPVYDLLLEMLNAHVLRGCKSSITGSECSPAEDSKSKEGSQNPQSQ
Sequence of Thyrotropin receptor (Homo sapiens) (P16473 whole entry, looked up): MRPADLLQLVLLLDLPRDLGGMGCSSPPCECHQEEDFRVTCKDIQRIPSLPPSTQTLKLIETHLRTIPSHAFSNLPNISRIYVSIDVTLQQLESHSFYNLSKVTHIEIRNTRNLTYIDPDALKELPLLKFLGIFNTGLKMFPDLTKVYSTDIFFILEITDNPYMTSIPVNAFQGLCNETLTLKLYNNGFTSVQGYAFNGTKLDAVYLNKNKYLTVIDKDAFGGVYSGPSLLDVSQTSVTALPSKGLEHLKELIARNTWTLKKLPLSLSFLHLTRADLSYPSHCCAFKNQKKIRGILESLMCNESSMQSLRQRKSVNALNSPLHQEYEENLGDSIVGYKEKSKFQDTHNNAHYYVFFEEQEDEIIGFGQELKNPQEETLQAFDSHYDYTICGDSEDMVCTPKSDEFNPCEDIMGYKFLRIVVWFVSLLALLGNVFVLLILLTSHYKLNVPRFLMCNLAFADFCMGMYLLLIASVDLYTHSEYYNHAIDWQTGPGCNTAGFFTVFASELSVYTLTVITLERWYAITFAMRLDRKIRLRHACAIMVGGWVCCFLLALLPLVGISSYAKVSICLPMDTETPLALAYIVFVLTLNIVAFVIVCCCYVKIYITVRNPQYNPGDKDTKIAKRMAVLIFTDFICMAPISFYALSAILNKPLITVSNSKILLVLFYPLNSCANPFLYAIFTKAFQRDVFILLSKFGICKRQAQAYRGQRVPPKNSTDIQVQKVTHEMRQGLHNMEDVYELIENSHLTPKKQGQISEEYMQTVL
Sequence of Estrogen receptor (Homo sapiens) (P03372 whole entry, looked up): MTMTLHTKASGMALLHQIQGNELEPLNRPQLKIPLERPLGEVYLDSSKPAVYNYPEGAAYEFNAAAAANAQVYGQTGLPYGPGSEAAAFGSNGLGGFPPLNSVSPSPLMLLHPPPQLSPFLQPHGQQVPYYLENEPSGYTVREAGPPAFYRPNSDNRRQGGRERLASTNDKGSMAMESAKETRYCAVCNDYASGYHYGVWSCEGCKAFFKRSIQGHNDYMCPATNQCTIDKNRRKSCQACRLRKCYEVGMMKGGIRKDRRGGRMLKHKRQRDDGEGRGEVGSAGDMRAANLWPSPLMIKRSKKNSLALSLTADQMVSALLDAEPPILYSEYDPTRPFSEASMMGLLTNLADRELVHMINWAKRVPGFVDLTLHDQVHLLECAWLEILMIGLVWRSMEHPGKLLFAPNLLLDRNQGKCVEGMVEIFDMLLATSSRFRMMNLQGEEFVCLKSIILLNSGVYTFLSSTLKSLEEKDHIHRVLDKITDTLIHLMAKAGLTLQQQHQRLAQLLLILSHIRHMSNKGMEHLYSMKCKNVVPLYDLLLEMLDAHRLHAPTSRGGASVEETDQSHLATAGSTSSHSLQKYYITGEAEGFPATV

COc1ccc2[nH]cc(CCNC(C)=O)c2c1
inactive: all assays above

OC(Cn1cncn1)(Cn1cncn1)c1ccc(F)cc1F
not listed: [8]
inactive: all other assays above

Nc1ccc(O)c(C(=O)O)c1
not listed: [8]
inactive: all other assays above

CCCNC(=O)NS(=O)(=O)c1ccc(Cl)cc1
not listed: [8]
inactive: all other assays above

COC(=O)[C@H](Cc1ccccc1)NC(=O)[C@@H](N)CC(=O)O (H-Asp-Phe-OMe)
not listed: [11] | [12]
inactive: all other assays above

C[C@]12C=CC(=O)C=C1CC[C@@H]1[C@@H]2[C@@H](O)C[C@@]2(C)[C@H]1CC[C@]2(O)C(=O)CO
not listed: [17] | [18]
inactive: all other assays above

NC(N)=NC(=O)c1nc(Cl)c(N)nc1N
inactive: all assays above

Cc1ccc(S(=O)(=O)NC(=O)NN2CCCCCC2)cc1
inactive: all assays above
